# An excerpt weighted towards active compounds, which were near 10% of everything screened.
# Lamin A splicing – modulators of lamin A splicing | 0.01% of 200,000 active | HeLa LMNA splicing GFP/RFP minigene ratio, 48 h | Potency, µM (highest dose often 46.1 µM), for the others: at the highest dose ratio change, negative = inhibition, most hits filed as inhibitors; active = well fitted inhibition curve with a large enough effect in the signal ratio, with a control signal flat, not every such curve was filed as active; inconclusive = small, poorly fitted or top-dose-only effect, or effect the other way, or a change in a side signal; the % refers to the signal ratio; note: potency is the fitted concentration of half-maximal effect
#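 Read-out is the ratio of GFP to DsRed2 object intensity, acquired by 488 nm laser-scanning cytometry on HeLa lamin A-EGFP minigene reporter cells. Compound incubation 48 hrs at 37 °C in Opti-MEM with 2% FBS; DMSO 0.5% final.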
# PNC inhibitor – blocks assembly of the perinucleolar compartment; PC3M PTB-GFP, PNC prevalence imaging, 16 h; active compounds read low; AID 2417; activity change (PNC), negative = inhibition, % at 10 µM; 3.1% of 140,000 active;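 active = readout at or below -70, meaning at least 70% loss of cells showing the perinucleolar compartment, a nuclear body marking cancer cells; inconclusive = readout between -30 and a set limit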;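 note: plate controls were DMSO wells for no effect and camptothecin positive control wells for full effect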
#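 Compounds are pinned in duplicate onto adhered PC3M cells stably expressing GFP-tagged PTB and incubated 16 h at 37 C. Cells are then fixed, nuclei stained with Hoechst, and PNC-positive cells counted.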
# 12-hLO inh – 12-hLO (ALOX12) enzyme inhibition | P18054 | purified 12-hLO, xylenol orange hydroperoxide absorbance | Potency, µM (doses to about 57.1 µM), for inactives: at the highest dose activity change, negative = inhibition, usual class: inhibitors | 0.12% of 150,000 active | AID 1452; active = well fitted inhibition curve with a large enough effect; inconclusive = small, poorly fitted or top-dose-only effect; note: potency is the fitted concentration of half-maximal effect; nearly all actives have a fitted effect of over 55% in size
# Target sequence (P18054 whole entry, looked up): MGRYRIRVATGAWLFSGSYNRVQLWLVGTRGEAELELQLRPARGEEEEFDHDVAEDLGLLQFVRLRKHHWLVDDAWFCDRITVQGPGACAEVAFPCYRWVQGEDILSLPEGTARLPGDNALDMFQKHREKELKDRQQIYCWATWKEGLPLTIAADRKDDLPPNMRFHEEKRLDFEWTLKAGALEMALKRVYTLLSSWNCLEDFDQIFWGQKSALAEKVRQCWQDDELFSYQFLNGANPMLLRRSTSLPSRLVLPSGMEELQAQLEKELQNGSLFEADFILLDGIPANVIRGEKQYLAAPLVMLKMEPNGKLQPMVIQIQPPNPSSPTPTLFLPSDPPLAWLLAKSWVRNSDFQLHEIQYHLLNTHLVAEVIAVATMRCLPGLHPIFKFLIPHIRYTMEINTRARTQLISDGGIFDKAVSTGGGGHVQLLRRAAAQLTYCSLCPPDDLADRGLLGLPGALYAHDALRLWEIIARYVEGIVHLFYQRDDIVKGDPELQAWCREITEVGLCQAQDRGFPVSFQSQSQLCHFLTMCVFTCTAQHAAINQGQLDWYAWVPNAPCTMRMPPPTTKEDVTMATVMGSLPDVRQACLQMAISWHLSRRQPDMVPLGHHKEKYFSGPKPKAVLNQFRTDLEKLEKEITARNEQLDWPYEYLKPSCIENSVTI
#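 Lipoxygenase turnover measured by absorbance at 573 and 405 nm after Fe-XO development. Human 12hLO 150 nM, arachidonate 40 uM, pH 7.0 Hepes buffer with detergent; 15 min compound preincubation, 30 min reaction.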
# ALDH1A1 inh – inhibitors of human aldehyde dehydrogenase 1A1 | Purified ALDH1A1, NADH fluorescence, propionaldehyde substrate | Potency, µM (titrated, usually from 75.3 µM), for inactives: at the highest dose activity, negative = inhibition, most hits filed as inhibitors | 7.3% of 220,000 active | AID 1030;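 note: potency is the fitted concentration of half-maximal effect; plate controls were no enzyme wells and a reference inhibitor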
# HPGD block – HPGD (human) dehydrogenase inhibition | purified HPGD, NADH fluorescence kinetic, PGE2 substrate | Potency, µM, without a hit: top-dose activity change, negative = inhibition, actives largely listed as inhibitors | 4.3% of 150,000 active; note: potency is the fitted concentration of half-maximal effect
#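 20 nM HPGD preincubated 15 min at room temperature with compound in 50 mM Tris-HCl pH 8, 0.01% Tween 20. Started with 1 mM NAD+ and 30 uM prostaglandin E2; NADH fluorescence (360/450 nm) read 5 times over 30-s intervals, last minus first.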
# Active calls of the source: *; ? = inconclusive; · = no result shown; [ ] = another dose, or the depositor's remark. Unless noted, calls come from the whole dose curve; as a rule, active = well fitted inhibition curve with a large enough effect (not every such curve was filed as active); inconclusive = small, poorly fitted or top-dose-only effect, or another doubt; inactive = no such curve, though single readings can be large or run the other way. Unless noted, % is set by controls: 0 for no effect and ±100 for the full control effect.
SMILES,Lamin A splicing,PNC inhibitor,12-hLO inh,ALDH1A1 inh,HPGD block
COc1cc(-c2nnc(SCc3c(F)cccc3Cl)o2)cc(OC)c1OC,?,?,2%,4.5µM*,?
CCOc1ccc(C2C(=O)N(C3CCCCCC3)CC(=O)N2CCc2ccc(OC)c(OC)c2)cc1OC (stereo unspecified),-1%[46 µM],·,·,·,·
C#CCCCO/N=C1/C[C@@H](O)[C@@H](O)[C@@H]2[C@@H]3C(=O)N(C[C@@H]4CCCO4)C(=O)[C@H]3CC[C@@H]12,·,·,·,-1%[13.5 µM],·
Cc1cc(C=C2C(=O)c3ccccc3C2=O)c(C)n1-c1ccc(C(=O)O)cc1,·,·,·,5.6µM*,·
CCCCN1C(=O)C(O)(CC(=O)c2ccccc2OC)c2ccccc21 (stereo unspecified),5%,-5,1%,8.9µM*,-6%
CCc1ccccc1NC(=O)CCc1c(C)nn(-c2ccc(N3CCOCC3)nn2)c1C,-8%[46 µM],·,·,·,·
COc1ccnc(CS(=O)c2nc3ccc(OC(F)F)cc3[nH]2)c1OC (stereo unspecified),?,·,-13%,?,?
CCCc1cc(C(N)=O)c(NC(=O)C2CCCO2)s1 (stereo unspecified),-13%,22,-4%,14µM*,?
Cc1cc(NC(=O)CSc2nc3c(sc4ccccc43)c(=O)n2CCCN2CCOCC2)n[nH]1,9%,-83*,1%,5%,-9%
Cc1cc2oc(=O)cc(-c3ccccc3)c2c(C)c1-c1cccc(N)c1,·,·,1%[0.00818 µM],25µM*,-13%
COC(=O)c1sc(S(=O)(=O)NCC(=O)O)c(C(=O)OC)c1C,·,·,·,-3%,·
O=C1Nc2ccccc2C(=O)C1(Cl)Cc1ccccc1 (stereo unspecified),-3%,36,-15%,14µM*,7.1µM*
C=COCCNC(=S)Nc1cccc(Cl)c1,1%[46 µM],·,·,-7%,·
CCOc1ccc(N(CCCCO)C(=S)NC(=O)c2ccc(C)c(Br)c2)cc1,8%[46 µM],·,·,22µM*,·
CCOc1ccc(OCC(=O)NCCS(=O)(=O)N2CCN(c3ccccc3F)CC2)cc1,6%[46 µM],·,·,·,·
CCOc1ccc(OCCSc2nnnn2-c2ccccc2)cc1,?,18,3%,14µM*,-13%
COc1cccc(-n2c(CN3CCN(c4ccc(C)cc4)C(C)C3)nc3ccc([N+](=O)[O-])cc3c2=O)c1 (stereo unspecified),-8%,26,0%,25µM*,-5%
CN(C)c1ccc(CNC(=O)CN2C(=O)C3CCCCN3c3ccc(C(=O)N4CCCC4)cc32)cc1 (stereo unspecified),10%[46 µM],·,·,·,·
Oc1[nH]c2ccccc2c1N=NC(=S)NCC1CCCO1 (stereo unspecified),?,?,-6%,11%,?
CC(=O)c1cccc(NC(=O)CCn2nc(C)c(S(=O)(=O)N(C)C)c2C)c1,2%[46 µM],·,·,·,·
NC=O,·,·,-4%,11%,-11%
Nc1ccc2nc(NC(=O)C3CCCCC3)sc2c1,·,·,·,-7%,·
C/C(=N/S(=O)(=O)c1ccc(Cl)c(Cl)c1)OCC(C)(C)C,·,·,3%[11.4 µM],5%[13.5 µM],-6%
C/C(=N\Nc1ccc(C(F)(F)F)cn1)c1ccc(S(=O)(=O)NCc2ccco2)cc1,?,14,0%,6%,-21%
CCOc1ccc(NC(=O)C2Cc3ccccc3N2C(=O)c2ccccc2)cc1 (stereo unspecified),-9%[46 µM],·,·,·,·
SMILES,Lamin A splicing,PNC inhibitor,12-hLO inh,ALDH1A1 inh,HPGD block
O=S(=O)(CC(CN1CCCCC1)N1CCCCC1)c1ccccc1 (stereo unspecified),·,·,·,3%,·
COc1ccc(-c2cc(C(=O)N3CCc4ccccc4C3)no2)cc1OC,-3%,43,-12%,?,11µM*
COC(=O)c1ccccc1NC(=O)/C=C/C(=O)O,-3%,-84*,-1%,1%,-9%
CN(C)c1ccc(/C=C/c2ccc3ccccc3[n+]2C)cc1,?,5,0%,-15%,-2%
COC(=O)CC1C(C)(C)C(=O)C2CC3C4=CC(=O)OC(c5ccoc5)[C@]4(C)CCC3[C@@]1(C)C2=O (stereo partly specified),·,·,-4%,-2%,-5%
COc1cc(Nc2ccc(C(=O)O)cc2[N+](=O)[O-])cc(OC)c1,?,-11,-8%,9%,20µM*
Oc1ccccc1-c1cc(-c2ccco2)[nH]n1,-8%,24,-27%,14µM*,?
CCOC(=O)c1ccc(Nc2c(CC)c(C)nc3ncnn23)cc1,?,-30,2%,3%,-24%
O=C(Cn1ccc([N+](=O)[O-])n1)Nc1nccs1,9%,17,1%,4%,-11%
CC1CCCCN1C(=O)c1cc(F)c(F)cc1Cl (stereo unspecified),4%,?,3%,-7%,20µM*
C=CCn1c(=O)/c(=C2/Sc3ccccc3N2CC)s/c1=C1/C(=O)NN=C1C,·,·,·,20µM*,·
Cc1cc2c(cc1C)NC(c1c(C)n(C)n(-c3ccccc3)c1=O)C1=C(CC(C)(C)CC1=O)N2 (stereo unspecified),?,34,-7%,22µM*,-19%
CC(NC(=O)c1sc2ccccc2c1Cl)C1CCCO1 (stereo unspecified),4%,24,-2%,12%,-25%
CN1\C(=C/C=C/C=C/C=[N+](C)C)C(C)(C)c2ccccc21,-3%[9.22 µM],·,·,25µM*,·
O=C(c1cc(-c2cccnc2)nc2ccc(Br)cc12)N1CCN(c2ncccn2)CC1,4%,?,-7%,-5%,16µM*
COC(=O)C(NC(=O)c1ccc(C)cc1)(Nc1cccc(C)n1)C(F)(F)F (stereo unspecified),-6%,-100*,-3%,2%,-13%
CCOC(=O)C1CCCN(C(=O)c2cn(CC)c(=O)c3cc(OC)c(OC)cc23)C1 (stereo unspecified),7%,10,0%,-10%,-9%
N#C/C(=C\NC(=S)c1ccncc1)c1nc2ccccc2s1,·,·,1%[11.4 µM],?,-17%
Cc1ccc(Cn2nnc3c(=O)[nH]c(C4CCN(S(=O)(=O)c5ccc(F)cc5)CC4)nc32)cc1,?,122,-13%,0%,-16%
